# ADAM10 inh – inhibits human ADAM10. recombinant ADAM10, EDANS/DABCYL FRET peptide cleavage, 3 h. inhibition, % at 7 µM. 370,000 tested, 0.62% active. AID 720582;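 active = inhibition above a per-campaign cutoff equal to the mean of compounds falling between control-based bounds plus 3 SD, cut at about 20% in these data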;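 note: 0% = DMSO wells while the 100% control is not disclosed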
# proKLK7 act – activators of human kallikrein-7 zymogen | AID 652039 | activation, % at 7 µM | purified proKLK7, EDANS-DABCYL substrate fluorescence; 100% is mature enzyme control, 0% vehicle | P49862 | 370,000 tested, 0.9% active;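 active = activation above the mean of all tested compounds plus 3 SD, computed per campaign excluding outliers beyond control limits, cut at about 13% in these data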
# HGIII-sPLA2 inh – Inhibits HGIII-sPLA2 liposome hydrolysis, primary screen | 370,000 tested, 0.56% active | inhibition, % at 12.2 µM | AID 743126 | QFRET BODIPY PC-A2 liposome hydrolysis, fluorescence | Q9NZ20;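 active = inhibition above mean plus 3 SD of compounds lying within the high and low control bounds, cut at about 19% in these data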;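 note: 0% = median of test compound wells and 100% = no enzyme DMSO wells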
# ADAM17 inh – ADAM17 inhibition, QFRET primary screen. P78536. recombinant ADAM17, EDANS/DABCYL FRET peptide cleavage. inhibition, % at 6.95 µM. 370,000 tested, 0.83% active;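 active = inhibition above the mean of compounds lying between control limits plus 3 SD, set per campaign, cut at about 8.5% in these data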;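 note: 0% = DMSO-only wells as the low control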
# NRP1-CendR mod – NRP-1/CendR interaction modulation; inhibition, % at 25 µM; 360,000 tested, 0.85% active; FAM-RPARPAR peptide binding to NRP-1, fluorescence polarization; AID 602438; O14786;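 active = inhibition or corrected inhibition above about 18%, plus a signal ratio from 0.5 to 1.5, limit read from the data, passing the limit was not always enough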
# Target sequence (O14786 whole entry, looked up): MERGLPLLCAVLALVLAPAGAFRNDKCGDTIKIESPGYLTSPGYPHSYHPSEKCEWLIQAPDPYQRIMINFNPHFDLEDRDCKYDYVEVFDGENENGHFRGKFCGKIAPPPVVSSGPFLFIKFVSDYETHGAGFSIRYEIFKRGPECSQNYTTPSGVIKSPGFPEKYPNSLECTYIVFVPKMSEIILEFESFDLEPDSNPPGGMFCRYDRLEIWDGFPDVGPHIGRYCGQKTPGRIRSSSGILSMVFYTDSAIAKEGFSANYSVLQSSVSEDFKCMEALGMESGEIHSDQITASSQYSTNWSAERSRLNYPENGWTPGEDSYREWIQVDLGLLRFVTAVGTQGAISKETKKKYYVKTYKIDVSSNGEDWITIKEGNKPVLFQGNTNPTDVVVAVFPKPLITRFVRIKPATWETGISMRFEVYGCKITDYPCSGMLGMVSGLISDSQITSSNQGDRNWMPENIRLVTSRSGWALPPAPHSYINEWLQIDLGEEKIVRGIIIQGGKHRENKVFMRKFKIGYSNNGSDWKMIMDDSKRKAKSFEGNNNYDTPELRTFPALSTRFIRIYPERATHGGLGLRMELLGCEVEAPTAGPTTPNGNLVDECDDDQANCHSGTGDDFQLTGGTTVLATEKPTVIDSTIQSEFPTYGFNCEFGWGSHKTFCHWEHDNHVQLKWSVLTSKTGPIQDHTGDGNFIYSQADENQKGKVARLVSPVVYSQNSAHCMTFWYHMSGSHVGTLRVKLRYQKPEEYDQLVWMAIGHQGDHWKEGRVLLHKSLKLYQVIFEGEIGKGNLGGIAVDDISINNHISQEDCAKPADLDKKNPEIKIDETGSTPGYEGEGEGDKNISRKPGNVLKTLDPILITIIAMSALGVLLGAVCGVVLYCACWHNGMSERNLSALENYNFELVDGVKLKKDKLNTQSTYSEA
# Numbers without * were called inactive; i = inactive; / = not tested or not shown. This is a sample that favours compounds with a hit; in the whole collection about 3.4% have one here.
SMILES,ADAM10 inh,proKLK7 act,HGIII-sPLA2 inh,ADAM17 inh,NRP1-CendR mod
O=S(=O)(O)c1cc(O)c2cc(Nc3ccccc3)ccc2c1,-245,-40,6,-62,42*
CC(C)(C)c1ccc(OCC(=O)NNC(=S)NC(=O)c2ccccc2[N+](=O)[O-])c(Br)c1,15,1,-3,6,-18
O=C(O)c1cccc2cc(-c3ccccc3)oc(=O)c12,-173,1,1,-83,-5
COC(=O)[C@]12C[C@H](CC(=O)N3CCSCC3)C(=O)N(CCC3=CCCCC3)C1=C[C@H](C(C)C)O[C@@H]2C1CC1,14,0,7,5,/
CC(C)C[C@H]1COc2cc(F)ccc2S(=O)(=O)N1C,-1,0,2,-2,/
CC(C)(C)N(NC(=O)Nc1ccc(Cl)cc1)C(=O)c1ccccc1,-2,0,-8,-1,29*
CCn1c(SCC(=O)Nc2ccccc2-c2ccccc2)nnc1-c1ccc(C)cc1,-8,0,-3,5,/
NC(Cc1ccc(F)cc1)c1csc(Nc2cc(NCc3ccco3)ncn2)n1 (stereo unspecified),-19,-1,7,-3,-2
CCCCOCCCNC(=O)C[C@H]1C[C@@]2(C(=O)OC)C(=C[C@H](C(C)C)O[C@@H]2C2CC2)N(Cc2ccc(Cl)cc2Cl)C1=O,8,0,-6,3,/
CCC[C@H]1[C@@H](NC(=O)c2ccc(N(C)C)cc2)CC[C@@]23CCCN2C(=O)CCC[C@@H]13,-4,/,4,-8,/
CCCc1sc(N)nc1-c1ccc(C)cc1,6,0,11,7,17*
COc1ccc(OC)c(NC(=O)c2nnn(Cc3ccccc3C)c2N)c1,27*,-10,-25,7,-11
COc1ccccc1N(C)S(=O)(=O)c1ccc(C(=O)N(CC(N)=O)C(C)C)cc1,-13,0,1,-3,25*
COc1ccc(/C=N/NC(=O)c2cccc(NC(=O)c3ccccc3Cl)c2)c(OC)c1,-6,-4,-1,-3,32*
COc1ccc2c(c1)Sc1ccc(Cl)cc1N2,-18,/,0,-5,/
CC(C)(C)CNC(=O)C1(C)CCN1C(=O)Cc1ccc(C(C)(C)C)cc1 (stereo unspecified),-5,-1,14,1,33*
CCCCNS(=O)(=O)c1ccc2nc(SCC(=O)Nc3sccc3C#N)[nH]c2c1,20*,-1,-49,13*,-7
Cc1ccc(S(=O)(=O)N(CC(=O)Nc2cccc([N+](=O)[O-])c2)C2CCCCC2)cc1,10,0,10,5,0
COc1ccc(-c2csc(NCc3ccco3)n2)cc1C,/,/,/,/,23*
CC12CCC(=O)C=C1CCC1C2C(O)CC2(C)C(c3csc(N)n3)CCC12 (stereo unspecified),1,1,-17,-1,11
COCCN(C(=O)c1ccc(C)c(S(=O)(=O)N2CCOCC2)c1)c1c(N)n(CC(C)C)c(=O)[nH]c1=O,-20,0,4,-7,29*
O=[N+]([O-])c1c(Nc2ccccc2O)ccc2nonc12,4,0,-8,2,25*
CC(=O)CC[C@@H]1CC[C@]2(CCCN(C(=O)c3ccc4ccccc4n3)C2)O1,-4,0,1,0,/
COc1ccc(-c2cccc(C3CC=CC4C3C(=O)N(Cc3ccccc3)C4c3ccc4ccccc4c3)c2)cc1 (stereo unspecified),5,-1,13,8,28*
CCCC(=O)NC(c1ccco1)c1cc([N+](=O)[O-])c2cccnc2c1O (stereo unspecified),12,0,11,7,-9
SMILES,ADAM10 inh,proKLK7 act,HGIII-sPLA2 inh,ADAM17 inh,NRP1-CendR mod
Cc1cccc(-n2nc3c(c2NC(=O)c2ccco2)CS(=O)C3)c1C (stereo unspecified),-3,0,-2,-2,6
CN(Cc1ncc[nH]1)C(=O)CC1C(=O)NCCN1Cc1c(F)cccc1Cl (stereo unspecified),5,0,2,-1,23*
O=C(CN1CCOCC1)Nc1nc(-c2ccc(Cl)cc2)cs1,5,0,-8,-2,5
CC(C)CN1CCC(=O)N([C@H](CSc2ccc(Br)cc2)c2ccccc2)CC1,-1,0,8,-4,16
O=C1CCCN1CCCNC(=S)Nc1ccc(Cl)cc1Cl,-8,0,7,-3,40*
N=c1c2c(-c3ccccc3)c(-c3ccccc3)n(CCc3ccccc3)c2ncn1C1CCC(O)CC1 (stereo unspecified),-9,0,-1,-4,/
CC(C(=O)N1CCN(c2ccc(Cl)cc2)CC1)c1ncc(C(F)(F)F)cc1Cl (stereo unspecified),2,1,-4,0,47*
COCCCNC(=O)C[C@H]1C[C@@]2(C(=O)OC)C(=C[C@H](C3CCCC3)O[C@@H]2C)N(Cc2cccc3ccccc23)C1=O,10,1,-19,1,/
CCCN1C(=O)C(=O)c2cc(Cl)ccc21,-29,1,5,-5,10
CCn1cc(Cl)c(C(=O)N2N=C(c3ccc4ccccc4c3)CC2c2ccccc2O)n1 (stereo unspecified),-6,0,-4,0,-4
COc1ccc(Nc2ccc3c(c2)=NC2(CCCCC2)[N+]=3[O-])cc1,6,0,14,9.7*,16
C[C@@H]1OC(C2CCCCC2)N(C)[C@H]2C[C@H]3c4[nH]c5cccc(-c6ccccc6)c5c4CCN3C[C@@H]12 (stereo partly specified),-91,1,-6,-25,/
CC(C)(C)OC1NS(=O)(=O)OCC1NCOC(Cl)(Cl)Cl (stereo unspecified),-9,1,3,-2,26*
O=C(c1ccco1)N1CCN(/C(=N/S(=O)(=O)c2cccs2)c2ccccc2Cl)CC1,-8,0,4,-3,27*
COc1ccc(C(O)c2nc(-c3ccccc3)cs2)cc1 (stereo unspecified),0,0,-10,2,3
C=CC[C@@H](CC(=O)N(CCO)Cc1ccccc1)C(=O)N[C@@H](COC(=O)[C@@H](CC=C)Cc1ccc(F)cc1)Cc1c[nH]c2ccccc12,18,0,-83,8,3
CN(C(=O)c1ccccn1)c1nnc(-c2cccnc2)s1,-7,3,-2,-3,-6
Cc1cc(CN(C)C(=O)CC2C(=O)NCCN2Cc2c(F)cccc2Cl)on1 (stereo unspecified),3,0,2,-5,1
Cc1ccc2oc(=O)c(/C=C(\O)c3ccccc3)nc2c1,8,0,-14,1,42*
CN(C)[C@@H]1CCN(c2ccc3c(c2)O[C@H]2CCN(C2)S3(=O)=O)C1,-3,0,1,1,/
O=[N+]([O-])c1ccc(CNc2ccc(Cl)cc2)s1,3,0,0,4,-2
C[C@H](CO)N1C[C@H](C)[C@@H](CN(C)Cc2ccc(Oc3ccccc3)cc2)Oc2c(NC(=O)C3CC3)cccc2C1=O,22*,0,-28,8,6
Cc1cccc(C(=O)Nc2nc3ncccn3c2-c2ccc(C(F)(F)F)cc2)c1,-134,-3,12,-36,/
O=C(c1cccc(C(F)(F)F)c1)N1CC[C@H]2[C@H](CCCN2Cc2ccccc2)C1,-7,-1,-1,-3,/
O=C1CSc2ccc(C(=O)N3CCCC(C(=O)N4CCCCC4)C3)cc2N1 (stereo unspecified),-6,0,-1,-2,/
CCC(C)Nc1nc(N)c([N+](=O)[O-])c(Nc2cc(OC)ccc2OC)n1 (stereo unspecified),3,0,0,3,52*
CC(=O)C1=C(NC(=O)c2ccc(C(F)(F)F)cc2)C[C@@H]2[C@H]1C2(C)C,-2,0,2,-7,0

# Assay outcomes: PubChem BioAssay, several laboratories
